The list is not random: actives were taken first. Their share in the collection is about 7.3%.
Luc counter: Kinase-Glo luciferase inhibition (counter-screen); Kinase-Glo luciferase, ATP luminescence, 8 min; 0.28% of 200,000 active; Potency, µM (titrated, usually from 38.3 µM), without a hit: at the highest dose activity change, negative = inhibition, most hits filed as inhibitors; AID 1379; Q27757; note: % is set by controls: 0 for no effect and ±100 for the full control effect; nearly all actives have a fitted effect of over 60% in size
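Inhibition of Kinase-Glo luciferase light generation was assessed at 10 uM ATP in pH 7.2 imidazole buffer, with luminescence measured after eight minutes at ambient temperature.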
FLuc counter: counter-screen for miR-21 project: firefly luciferase inhibitors or activators | P08659 | purified FLuc, Km substrates, luminescence inhibition | Potency, µM (doses to about 57.5 µM), for inactives: at the top dose activity change, negative = inhibition, most hits filed as inhibitors | 6.9% of 360,000 active | AID 588342;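 note: plate controls were vehicle for no effect and reference inhibitor for full effect; nearly all actives have a fitted effect of over 55% in size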
Target sequence (P08659 whole entry, looked up): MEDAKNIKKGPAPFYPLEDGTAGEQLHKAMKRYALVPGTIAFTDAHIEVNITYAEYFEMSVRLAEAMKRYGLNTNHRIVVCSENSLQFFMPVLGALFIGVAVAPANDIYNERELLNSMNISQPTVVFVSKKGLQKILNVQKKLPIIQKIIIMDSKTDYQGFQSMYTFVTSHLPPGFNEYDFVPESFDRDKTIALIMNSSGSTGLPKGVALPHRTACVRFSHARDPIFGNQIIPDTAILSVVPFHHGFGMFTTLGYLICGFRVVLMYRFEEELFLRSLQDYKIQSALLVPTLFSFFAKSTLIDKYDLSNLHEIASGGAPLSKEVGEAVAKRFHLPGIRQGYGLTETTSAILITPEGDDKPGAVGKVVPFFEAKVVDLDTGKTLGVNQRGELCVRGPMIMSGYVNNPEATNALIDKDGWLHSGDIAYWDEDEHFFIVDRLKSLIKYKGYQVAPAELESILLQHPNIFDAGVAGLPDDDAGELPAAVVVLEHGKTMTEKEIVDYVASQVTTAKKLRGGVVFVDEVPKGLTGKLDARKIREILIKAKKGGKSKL
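Purified P. pyralis luciferase (10nM final) with 10uM D-luciferin and 10uM ATP (Km levels) in 50mM Tris acetate pH 7.5, 10mM Mg acetate, 0.01% Tween-20, 0.05% BSA; qHTS 6-point titration, ~60 µM downward; luminescence read.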
Rab9 promoter act: activates the Rab9 promoter; Huh7 Rab9 promoter-luciferase reporter, luminescence, 24 h; Potency, µM (doses to about 9.22 µM), inactives show at the highest dose activation, negative = inhibition, most hits filed as activators; 2.8% of 320,000 active; AID 485297; note: % of control where 0% means no effect; nearly all actives have a fitted effect of over 60% in size
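Promoter activation is measured as luciferase luminescence in Huh7 cells stably transfected with a Rab9 promoter–luciferase construct, following 24 h compound exposure at 37 °C and 10 min reagent incubation at ambient temperature.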
ELG1 genotoxic: genotoxicity induction in ELG1-luciferase HEK293T cells; HEK293T ELG1-luciferase reporter, luminescence, 16 h; Potency, µM (titrated, usually from 46 µM), for the others: top-dose activity change, positive = activation, actives largely listed as activators; 1.3% of 330,000 active; AID 504466; note: % of control where 0% means no effect; nearly all actives have a fitted effect of over 60% in size
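HEK293T cells expressing luciferase-tagged ELG1 were treated with compound or DMSO for 16 hr at 37°C. Luciferase activity was then read after 30 min with ONE-Glo at room temperature; rising signal flags genetic stress.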
SMN2 splice enh: enhancers of SMN2 splice variant expression; HEK293 SMN2-luciferase splicing reporter, luminescence, 30-36 h; Potency, µM (doses to about 46.1 µM), without a hit: top-dose activity change, positive = activation, actives largely listed as activators; 2.8% of 210,000 active; note: % of control where 0% means no effect; nearly all actives have a fitted effect of over 55% in size
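HEK293 cells carry an SMN2 […]–luciferase reporter in which exon 7 inclusion puts luciferase in frame. Cells were plated 10-12 h before compound addition, then incubated 30-36 h at 37C. ONE-Glo luminescence was read; sodium butyrate at 4.5 mM final served as control.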
NPC1 promoter act: activators of NPC1 promoter. Huh7 NPC1 promoter luciferase reporter, 24 h. Potency, µM (series often up to 9.22 µM), for inactives: at the highest dose activation, most hits filed as activators. 2.4% of 320,000 active. AID 485313; note: % of control where 0% means no effect; nearly all actives have a fitted effect of over 60% in size
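Huh7 cells stably carrying NPC1 promoter–luciferase, plated in Opti-MEM with 10% FBS for 2 h, were exposed to compound in DMSO for 24 h at 37 °C; luciferase reagent was added for 10 min and luminescence read.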
Active calls of the source: *; u = inconclusive; x = not tested or not shown; [ ] = another dose, or the depositor's remark. Calls come from the whole dose curve; as a rule, active = well fitted curve in the direction sought with a large enough effect; inconclusive = small, poorly fitted or top-dose-only effect, or another doubt; inactive = no such curve, though single readings can be large; an effect the other way counts as inactive or inconclusive. Potency is the fitted concentration of half-maximal effect.

SMILES | Luc counter | FLuc counter | Rab9 promoter act | ELG1 genotoxic | SMN2 splice enh | NPC1 promoter act
Fc1cccc(F)c1-c1nc(-c2ccc(Cl)cc2)no1 | x | 5.4µM* | 2.8µM* | u | x | 4µM*
FC(F)(F)c1ccc(CSc2ccccn2)cc1 | x | 15µM* | 7% | 2% | x | 1%
COc1ccc(-c2cc(=Nc3ccccc3)c3cc(C)ccc3o2)cc1 | -3% | 27µM* | 21% | u | u | 6%
O=c1c2ccccc2nc(CSc2ncnc3nc[nH]c23)n1-c1ccc(Cl)c(Cl)c1 | -1% | 0% | 1% | -8% | -18% | -4%
COc1ccc2c(c1O)-c1cc(O)cc3c1[C@@H](C2)N(C)CC3 | x | x | x | x | -15% | x
O=C1NC(=O)[C@]2(Cc3ccccc3N3CCN(c4ccccc4)CC32)C(=O)N1Cc1ccccc1 (stereo partly specified) | 2% | -1% | 2% | 11% | -19% | 12%
CN(C)C(=O)Nc1ccc(Cl)cc1 | x | x | x | x | -6% | x
Cc1ccc(C(=O)COC(=O)Cc2ccccc2)cc1 | x | 0.95µM* | 0% | u | x | 2%
NNCc1cccc(O)c1 | -13% | 2.7µM* | -1% | 6% | -1% | -1%
Cc1cccc(NC2=NCCCS2)c1C | 0% | 1% | 2% | 0% | 13% | -4%
O=C(CSc1ncnc2c1nnn2-c1ccc(F)cc1)NCC1CCCO1 (stereo unspecified) | 6% | 13µM* | 4% | 1% | -21% | -3%
c1ccc(CCNCc2ccccc2)cc1 | 6% | 3% | 0% | 1% | 17% | -5%
Cc1ccc(N2C(=O)NC(=O)/C(=C\c3ccc([N+](=O)[O-])o3)C2=O)cc1 | -13% | 27µM* | -3% | -2% | -1% | 1%
CCCOC(=O)c1c(N)n(Cc2cccs2)c2nc3ccccc3nc12 | 19% | 4% | 1% | -12% | -5% | -3%
COc1ccc(CN2C(=O)NC(=O)/C(=C\c3cc(OC)c(OC)c(OC)c3)C2=O)cc1 | 3% | 19µM* | 0% | 5% | -42% | 1%
COc1ccc(CC2C(=O)NC(=O)NC2=O)c(OC)c1 | 0% | 0% | -8% | 1% | 14% | 1%
c1ccc(NC2=Nc3ccccc3CC2)cc1 | 3% | u | u | 16µM* | 11% | u
CCOC(=O)C1=C(N)Oc2cc(C)oc(=O)c2C12C(=O)N1c3c(cccc32)C(C)=CC1(C)C (stereo unspecified) | -5% | 0% | -1% | 0% | 3% | -4%
ClC1=C(Cl)C2(Cl)C3C4C=CC(C4)C3C1(Cl)C2(Cl)Cl (stereo unspecified) | -2% | x | x | x | -3% | x
Cc1cc(C(=O)Nc2ccc3c(c2)OCCO3)nn1C(C)(C)C | x | 7.6µM* | 3.5µM* | u | x | 4.5µM*
Cc1ccc(C(=O)COC(=O)c2cccc(NC(=O)c3ccc(Br)cc3)c2)cc1 | x | 1.2µM* | x | x | u | x
COc1ccccc1/C=C1\C(=O)NC(=S)N(c2ccccc2)C1=O | x | -8% | 0% | 0% | x | -1%
CC(C(=O)c1ccccc1)N1C(=O)c2ccccc2C1=O (stereo unspecified) | -3% | -1% | 13% | 2% | 10% | -1%
CCN1CCN(Cc2ccc(OC(F)(F)F)cc2)CC1 | -1% | 7% | -7% | 4% | -8% | -1%
Cc1cc(C(=O)Nc2ccc(CC(=O)O)cc2)c(C)o1 | x | 11µM* | 3% | 0% | x | -8%
SMILES | Luc counter | FLuc counter | Rab9 promoter act | ELG1 genotoxic | SMN2 splice enh | NPC1 promoter act
COc1ccc(-c2cc(C(=O)N3CCC4(CC3)OCCO4)c3ccccc3n2)cc1 | x | 2.1µM* | u | 0% | x | 26%
CCC(=NCCCN(C)C)c1c(O)n(-c2ccc(OC)cc2)c(=O)[nH]c1=O | 3% | 4% | -2% | 2% | -5% | -2%
CCOc1ccc(NC(=O)C(=S)NC2CCCCC2)cc1 | -2% | 13µM* | u | u | u | u
CCn1c(C(=O)N2CCC(C(=O)N3CCC4(CC3)OCCO4)CC2)cc2sccc21 | -3% | 6% | -11% | 2% | -12% | 2%
Cn1nnc2cc(NC(=O)Nc3cccc(Cl)c3)ccc21 | x | u | 1.4µM* | u | x | 2µM*
O=C(c1ccc2c(c1)ncn2C1CCCCCC1)N1CCC2(CC1)OCCO2 | -1% | -1% | -3% | 0% | -2% | -8%
Cc1ccc(Cn2cccc(C(=O)Nc3nc4ccc(C)cc4s3)c2=O)cc1 | x | -11% | x | x | x | x
CSc1ccc(C(c2c(O)c3ccccc3oc2=O)c2c(C)n(C)n(-c3ccccc3)c2=O)cc1 (stereo unspecified) | 1% | u | -3% | 0% | -8% | 2%
CC(=O)[O][Hg][c]1ccccc1 | 13µM* | x | x | x | -104% | x
CNCC[C@@H](Oc1ccc(C(F)(F)F)cc1)c1ccccc1 | -1% | -1% | -11% | 0% | -15% | -7%
COc1cc(/C=C(/C)[N+](=O)[O-])ccc1OCc1ccccc1Cl | 1% | 13µM* | -52% | -16% | -103% | -8%
COc1ccccc1OCCCn1cc(C(=O)C2CC2)c2ccccc21 | -5% | u | -9% | -8% | x | -2%
O=C(O)c1ccccc1Nc1cccc(C(F)(F)F)c1 | 0% | 15µM* | -11% | 0% | -25% | 1%
COc1ccc(CNC(=O)c2ccc(C(C)C)cc2)cc1 | -3% | 9.5µM* | 2.2µM* | u | 13µM* | 3.5µM*
Cc1cc(/C=C2/C(=O)NC(=O)N(Cc3ccco3)C2=O)c(C)n1-c1ccccc1 | -3% | 5.4µM* | 0% | 6% | -28% | 1%
CCOCCN1CCN(c2nnc3n2-c2ccc(Cl)cc2C(c2ccccc2Cl)=NC3)CC1 | 7% | -1% | -12% | 2% | 16% | -3%
CCCCn1c(=O)c(C(=O)Nc2nc3ccccc3[nH]2)c(O)c2ccccc21 | 0% | 6% | 18% | u | -22% | 4%
COc1ccc(CN2C(=O)NC(=O)/C(=C\c3ccco3)C2=O)cc1 | -2% | 24µM* | -2% | -1% | 1% | -9%
Cc1cccc(OCCCn2c(=O)oc3ccccc32)c1 | -2% | u | 18% | u | 19% | -2%
Nc1ccc(Oc2ccc(N)cc2)cc1 | x | x | x | x | 6% | x
CN(C)C(=O)Oc1ccc(-c2nnco2)cc1 | 0% | -12% | -3% | -5% | -5% | 1%
O=C(Cc1c(Cl)cccc1Cl)N1CCN(Cc2ccccc2)CC1 | x | -5% | -1% | -2% | x | -4%
COc1ccc(CNCC(=O)N2CCC3(CC2)OCCO3)cc1 | -3% | 8% | -2% | -1% | 4% | 0%
CCCCCCOc1ccc(CN2CCN(CC)CC2)cc1 | 0% | 9.5µM* | 2.8µM* | 3.7µM* | -29% | 4µM*
O=C(O)c1ccc(-n2c(O)c(/C=C3\C=Nc4ccccc43)c(=O)[nH]c2=O)cc1 | x | 19µM* | -4% | 0% | x | 2%
